Compounds with a hit are over-represented: about 12% of the library has one in this group of screens.
CHOP inhibitor = blocks CHOP induction under ER stress | AID 2732 | CHO-K1 CHOP-promoter luciferase, tunicamycin-induced, 15-18 h | actives 3.8% (n = 220,000) | inhibition, % at 10 µM;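 active = compounds that reduced the stress-induced luciferase reporter signal by more than about 70% of percent inhibition, limit read from the data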
L major viab = inhibitors of Leishmania major promastigote growth. Leishmania major promastigotes, resazurin fluorescence viability. inhibition, % at 10 µM. actives 9% (n = 200,000). AID 1063; in the data active = inhibition above about 50%;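 also: promastigotes grown with compound for 44 hours at 28 °C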
WT yeast gro inh = growth inhibition of WT yeast, mitochondrial fusion screen. AID 1362. mitochondrial fusion phenotypic screen, WT strain. actives 2.1% (n = 190,000). inhibition, % at 10 µM; in the data active = inhibition above about 58%; tested in S. cerevisiae
Arbovirus anti = blocks arbovirus infection; arbovirus infection cell-based antiviral screen; AID 1251; inhibition, % at 10 µM; actives 0.37% (n = 200,000); in the data active = inhibition above about 30%
A number is an active result; . = inactive; / = no result given; ! = a repeat was not active.

SMILES	CHOP inhibitor	L major viab	WT yeast gro inh	Arbovirus anti
C/C(=N\NC(=O)COc1ccc(C(C)(C)C)cc1)c1ccc(OC(F)F)cc1	93.7	.	.	.
COC(C[C@H]1O[C@H]1C(=O)COCc1ccccc1)OC	.	/	/	/
COc1cccc(C(c2nnnn2Cc2ccccc2)N2CCN(C(=O)c3ccco3)CC2)c1OC (centres undefined)	.	79	.	.
O=c1[nH]c2cc([N+](=O)[O-])c([N+](=O)[O-])cc2[nH]c1=O	.	.	.	.
CC(C)(C)n1nnnc1C(c1cccs1)N(Cc1ccc(Cl)cc1)CC1CCCO1 (centres undefined)	.	.	.	.
CC(C(=O)Nc1ccccc1-c1ccccc1)N1CCN(S(=O)(=O)c2ccccc2)CC1 (centres undefined)	.	.	.	60.9
CCOC(=O)C1(Cc2ccc(OC)cc2)CCN(C(=O)CCc2cccnc2)CC1	.	.	.	.
c1ccc(-c2noc(CC3CCCCC3)n2)nc1	.	.	.	.
COc1cc(/C=C2\SC(=O)N(c3ccc(O)cc3)C2=O)cc(OC)c1OC	.	/	/	/
CCN1CNC(=S)N(C(C)c2ccccc2)C1 (centres undefined)	.	.	.	.
COc1ccc(-c2cc(C(F)(F)F)nc(N3CCN(C)CC3)n2)cc1OC	.	84.8	.	.
O=C(CN(c1ccccc1)S(=O)(=O)c1ccccc1)NCCSCc1ccco1	.	68	.	.
CCOC(=O)C1CCN(C(=O)CCc2c(C)nc3cc(-c4ccccc4)nn3c2C)CC1	.	.	.	.
O=C(C#Cc1ccccc1)c1ccc([N+](=O)[O-])cc1	111	.	.	.
S=c1[nH]nc(COc2ccccc2)n1/N=C/C=C/c1ccccc1	.	.	71	.
Cc1cc(NC(=O)CN2C(=O)NC3(CCCCC3)C2=O)no1	.	.	.	.
Cc1cc(C)c2sc(N(CCCN(C)C)C(=O)COc3ccc(Cl)cc3)nc2c1	.	.	89	.
Cc1ccc(-c2nnc(CSc3nnc(COc4ccccc4)n3-c3ccccc3)o2)cc1	.	.	.	.
Cc1ccc(/C=N/n2cc(-c3ccccc3)[nH]c2=S)s1	.	.	68	.
Cc1ccc(O)c(C(CC(=O)NC2CCCCC2)c2ccccc2)c1 (centres undefined)	.	.	.	.
O=C(OCC(=O)c1c[nH]c2ccccc12)C1=COCCO1	.	.	.	.
Cc1ccc(NC(=O)Cc2cn(C)c3ccccc23)cc1F	.	.	.	.
CC1CCCC(N2C(=O)NC(NC(=O)c3ccco3)(C(F)(F)F)C2=O)C1C (centres undefined)	.	56.0	.	.
Oc1c(Cl)cc(Cl)cc1C=Nc1ccc2c(c1)OCCO2	87	.	.	.
O=C(OCC(=O)N1c2ccccc2Sc2ccccc21)c1ccc[n+]([O-])c1	.	.	.	.
SMILES	CHOP inhibitor	L major viab	WT yeast gro inh	Arbovirus anti
Cc1ccc(OCC(=O)N2CCN(c3nnc(-c4ccccc4)c4ccccc34)CC2)cc1	.	89	.	.
O=C(C[n+]1cccc(NC(=O)c2ccccc2)c1)c1ccc(NC(=O)c2ccccc2)cc1	.	71	.	.
CCNC(=S)N(CCc1ccccc1C)Cc1cc2cc(OC)c(OC)cc2[nH]c1=O	.	75	.	.
Cc1ccc(CNC(=O)Cc2csc(Nc3nc(=S)[nH]c4ccccc34)n2)cc1	.	.	.	.
Cc1ccc(-c2nc3cccnc3o2)cc1NC(=O)COc1ccc(Cl)cc1C	.	94	.	.
COc1ccc(C(C2C(=O)CC(C)(C)CC2=O)C2C(=O)CC(C)(C)CC2=O)cc1	.	/	/	/
O=C(NC(NC(=O)c1ccccc1)c1ccccc1)c1ccccc1	79.6	.	.	.
COc1ccccc1N1CCN(C(=O)C(NS(=O)(=O)c2cccs2)c2ccccc2)CC1 (centres undefined)	.	.	.	.
Cc1c2c(c(C)n1C)C(C(=O)NC1CCCCC1)N(Cc1ccccc1)C2=O (centres undefined)	.	.	.	.
OCCC1CN(Cc2ccncc2)CCN1C1CCCC1 (centres undefined)	.	.	.	.
CCCOc1ccc(CNC(=S)NCc2ccc(OC(C)C)cc2)cc1	82.1	.	.	.
CC(=O)N1CCc2c(sc(NC(=O)c3ccc([N+](=O)[O-])o3)c2C#N)C1	.	98	.	.
O=C(CSc1nnc(-c2ccc(O)cc2)n1Cc1ccco1)c1ccccc1	.	54	.	.
COC(=O)c1[nH]c2ccccc2c1NC(=O)CN1CCN(C/C=C/c2ccccc2)CC1	.	63.6	.	.
Cc1cc(C)nc(N2CCCC(C(=O)NCc3cccs3)C2)n1 (centres undefined)	.	.	70	.
COC(=O)c1cc(S(=O)(=O)n2nc(C)c(Br)c2C)c(Cl)cc1Cl	.	89	/	.
O=C1CCN(S(=O)(=O)c2ccccc2)CCN1CCOCc1ccc(Cl)cc1	.	/	/	/
CN1CCN(c2ncnc3c2cnn3-c2ccc(Cl)cc2)CC1	.	88	.	.
COc1cnc(-c2ccccn2)nc1Oc1ccc(Cl)cc1	.	71	.	.
COC(=O)c1sc2nc(-c3ccccc3)nc(N3CCN(C)CC3)c2c1C	.	55	.	.
CCCOc1ccc(C(=O)C(CN2CCCC2)c2ccccc2)cc1 (centres undefined)	.	100.4	.	.
COc1cccc(NC(=O)Cc2cn(C)c3ccccc23)c1	.	.	.	.
Cc1ccc(C)c(OCC(=O)Nc2ccc3c(c2)OCO3)c1C	.	.	.	.
CN1/C(=C\C(=S)NC(=O)c2cccc(Br)c2)C(C)(C)c2ccccc21	.	.	65	.
Cc1[nH]c2ccccc2c1Cc1nnc(SCc2ccccc2)o1	.	.	.	.
SMILES	CHOP inhibitor	L major viab	WT yeast gro inh	Arbovirus anti
CC(=O)c1cccc2c(O)c(C3=Nc4ccccc4C3=O)[nH]c12	.	99.3	.	.
CC(C)(C)Nc1nc(Cl)nc(NC(C)(C)C)n1	.	.	.	.
CC(=O)Nc1sc(N/N=C\c2cccc(Cl)c2)nc1-c1cccs1	96	.	.	.
COc1cc(/C=C2/C(=N)N3C=CSC3=NC2=O)ccc1OCCOc1ccc(NC(C)=O)cc1	.	.	.	.
CCOC(=O)N1CCN(CC(O)COC(CC)c2ccccc2)CC1 (centres undefined)	.	91	.	.
CC(=O)N1CCN(c2ccc(NCc3ccc(C)cc3)cc2)CC1	.	.	.	.
CN(C)c1ccc2c3c(ccc(N(C)C)c13)COC2	.	.	.	.
CC(/C=C/c1ccccc1)=N\NC(=O)c1ccc(Br)cc1	.	.	.	.
COc1cc(C(=O)N2CCC(O)(c3ccccc3)CC2)cc(OC)c1OC	.	.	.	.
O=C(CN1C(=O)COc2ccccc21)N1CCc2ccccc2C1	.	.	.	.
CCN1CCN(c2nc(N)c([N+](=O)[O-])c(Nc3ccc(C)c(C)c3)n2)CC1	.	60.0	.	.
CC(C)CCN(C(=O)Nc1ccc(Cl)cc1)C1CCN(C(C)C)CC1	.	.	.	.
Cc1cccc(C(C)C)c1NC(=O)CN(C)Cc1cccc(F)c1	.	71.9	.	.
CCOC(=O)CSc1nc(=O)n2cccc(C)c2n1	.	.	.	.
c1ccc(C(c2ccccc2)c2noc(CN3CCC(c4ccncc4)CC3)n2)cc1	.	90.2	.	.
Cc1ccc(-c2nn(-c3ccccc3)cc2/C=N/n2c(-c3ccncc3)n[nH]c2=S)cc1	89	/	/	/
Fc1ccccc1C1CC(c2ccco2)=Nc2ccccc2S1 (centres undefined)	.	/	/	/
COc1ccccc1Cc1nc2ccccc2n1S(=O)(=O)c1ccc(Cl)cc1	.	75	.	.
O=C(Cn1nc(Cc2ccncc2)c2ccccc2c1=O)N1CCN(C(=O)c2ccco2)CC1	.	.	.	.
COc1ccc(-c2nc(-c3ccccc3)c(-c3cc([N+](=O)[O-])ccc3C)[nH]2)cc1O	74	.	.	.

Compound activity from PubChem.
